An excerpt weighted towards active compounds, which were near 17% of everything screened.
TDP1 block: inhibitors of human tyrosyl-DNA phosphodiesterase TDP1; Q9NUW8; recombinant TDP1, AlphaScreen DNA substrate cleavage; Potency, µM (top dose mostly 130 µM), without a hit: at the top dose activity change, negative = inhibition, actives largely listed as inhibitors; hit rate 0.28% among 350,000; AID 485290; also: % is scaled to controls: 0 for no effect and ±100 for the full control effect; nearly all actives have a fitted effect of over 40% in size
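E. coli-derived human Tdp1, 1 nM final. Cpd preinc 15 min RT; substrate 15 nM final, 5 min RT; AS bead mix 10 ug/ml final, 10 min RT. Signal loss = tyrosine-FITC cleavage. No-enzyme wells = max signal.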
ClpP mod: qHTS Assay for Activators of ClpP; purified B. subtilis ClpP, FRET peptide cleavage, 20 min; hit rate 1.9% among 340,000; AID 651965, 2013; Potency, µM (series often up to 57.5 µM), inactives show top-dose activity change, negative = active; ATP-dependent Clp protease proteolytic subunit (Bacillus subtilis (strain 168)), P80244; active = well fitted falling curve with a large enough effect; inconclusive = small, poorly fitted or top-dose-only effect; inactive = no such curve, though single readings can be large or run the other way; also: the source files actives as falling curves though it sought activators and does not explain the sign; nearly all actives have a fitted effect of over 65% in size
Target sequence (P80244 whole entry, looked up): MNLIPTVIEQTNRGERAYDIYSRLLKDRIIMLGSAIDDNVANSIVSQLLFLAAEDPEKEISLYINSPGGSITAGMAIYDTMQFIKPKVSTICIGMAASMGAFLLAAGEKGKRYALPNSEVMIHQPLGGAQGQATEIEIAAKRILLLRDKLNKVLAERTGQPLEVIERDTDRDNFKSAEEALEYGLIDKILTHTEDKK
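Buffer: 100 mM Tris/HCl pH8, 100 mM KCl, 0.05% low protease BSA, 2.5% glycerol, 0.01% Tween-20. ClpP 10 microg/mL final; 20 min RT; delta FRET normalized to ADEP and DMSO controls.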
DT40 TDP1 CPT: growth inhibition of DT40 Tdp1-/-;hTDP1 cells with camptothecin (screen for TDP1 inhibitors); chicken DT40 Tdp1-/-;hTDP1 cells + 20 nM CPT, ATP luminescence, 48 h; Potency, µM (top dose mostly 46.2 µM), for inactives: at the highest dose activity change, negative = growth inhibition, hits mostly inhibitors; hit rate 12% among 420,000; AID 686979; also: % is scaled to controls: 0 for no effect and ±100 for the full control effect; nearly all actives have a fitted effect of over 55% in size
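Cell growth measured by CellTiter-Glo luminescence after a minimum 48 h, 37 C compound exposure with 20 nM CPT in Tdp1-knockout DT40 cells stably expressing hTDP1, seeded 400/well; qHTS titration format.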
TDP1 cell noCPT: qHTS for Inhibitors of human tyrosyl-DNA phosphodiesterase 1 (TDP1): qHTS in cells in absence of CPT; AID 686978, 2013; DT40 Tdp1-/- hTDP1 cells, no CPT, ATP luminescence, 48 h; Potency, µM (highest dose often 46.2 µM), inactives show at the highest dose activity change, negative = growth inhibition, actives largely listed as inhibitors; hit rate 15% among 420,000; also: % is scaled to controls: 0 for no effect and ±100 for the full control effect; nearly all actives have a fitted effect of over 55% in size
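Chicken DT40 Tdp1-/- cells complemented with human TDP1, screened without camptothecin (DMSO vehicle only), 400 cells/well. Compounds pin-transferred, cells incubated at 37 °C for at least 48 hr. Growth read as ATP-dependent luminescence (CellTiter-Glo, 30 min at RT).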
The depositor's hits bear a star; [ ] = dose if it differs, or a comment. Unless noted, calls follow the shape of the dose curve; as a rule, active = well fitted curve in the direction sought with a large enough effect; inconclusive = small, poorly fitted or top-dose-only effect, or another doubt; inactive = no such curve, though single readings can be large; an effect the other way counts as inactive or inconclusive. Potency is read from the fitted curve at half-maximal effect.

`Cc1ccc(-n2nc(C)c3c(C(=O)Nc4ccc(C)cc4Cl)cc(C)nc32)cc1` gave TDP1 block 1%, ClpP mod inconclusive, DT40 TDP1 CPT -24% and TDP1 cell noCPT inconclusive.
`CCN(CC)CCNCC(O)(c1ccc(Cl)cc1)c1ccc(Cl)cc1` gave TDP1 block 1%, DT40 TDP1 CPT inconclusive and TDP1 cell noCPT 16µM*.
`CCNc1nc(NCC)n2c(SCC(=O)Nc3cccc(Cl)c3)nnc2n1` gave ClpP mod -2%, DT40 TDP1 CPT inconclusive and TDP1 cell noCPT inconclusive.
Cn1c(SCc2c(F)cccc2Cl)nc2ccccc2c1=O was read as TDP1 block -12%, ClpP mod -7%, DT40 TDP1 CPT -25% and TDP1 cell noCPT -27%.
For Cc1c2cnn(CC(=O)N3CCOCC3)c(=O)c2c(C)n1Cc1ccccc1F the results were ClpP mod -22%, DT40 TDP1 CPT -7% and TDP1 cell noCPT -17%.
For Cc1ccc(Nc2ccc([N+](=O)[O-])ccc2=O)cc1 the results were DT40 TDP1 CPT 9% and TDP1 cell noCPT 0%.
Screening COc1ccc(-n2ncc3c(NC(C)(C)CO)ncnc32)cc1 returned TDP1 block -3%, ClpP mod -16%, DT40 TDP1 CPT -20% and TDP1 cell noCPT -27%.
`CCOc1cccc(NC(=O)C2CC(=O)N(C)C(=Nc3cccc(F)c3)S2)c1` (centres undefined) gave TDP1 block -2%, ClpP mod -1%, DT40 TDP1 CPT inconclusive and TDP1 cell noCPT 18µM*.
`COC(=O)N1CCC2(CCN(C(=O)Nc3ccc(OC)cc3)CC2)CC1` gave DT40 TDP1 CPT 6% and TDP1 cell noCPT -13%.
Screening Oc1c(C(Nc2nc3ccccc3s2)c2ccco2)ccc2cccnc12 (centres undefined) returned TDP1 block 11%, ClpP mod -2%, DT40 TDP1 CPT 3.7µM* and TDP1 cell noCPT 5.2µM*.
`CCc1nc(N)c(C#N)c(-c2ccc(OC)c(OC)c2)c1C` gave TDP1 block 5%, ClpP mod 13%, DT40 TDP1 CPT -16% and TDP1 cell noCPT inconclusive.
COc1ccc(S(=O)(=O)N2N=C(C)Oc3ccccc3C2=O)cc1 was read as TDP1 block 1%, ClpP mod 0%, DT40 TDP1 CPT 2.9µM* and TDP1 cell noCPT 2.9µM*.
For Cc1nc(C)c(CCNS(=O)(=O)c2ccc(C)c(C)c2)s1 the results were TDP1 block 3% and ClpP mod 1%.
Screening O=C(N/N=C/c1cc([N+](=O)[O-])ccc1O)Nc1ccccc1 returned TDP1 block 8%, DT40 TDP1 CPT inconclusive and TDP1 cell noCPT inconclusive.
Screening CC1(C)Cc2c(cnn2-c2ccccc2)-c2c1c1ccccc1n2CC(O)CBr (centres undefined) returned TDP1 block 9%, ClpP mod 14µM*, DT40 TDP1 CPT inconclusive and TDP1 cell noCPT inconclusive.
COc1cc(OC)c(Nc2cc(C)nc3ncnn23)cc1Cl was read as TDP1 block 2%, ClpP mod -1%, DT40 TDP1 CPT -26% and TDP1 cell noCPT inconclusive.
OCC1(Cc2cccc(F)c2)CCN(Cc2cccc3nccnc23)CC1 was read as TDP1 block 0%, DT40 TDP1 CPT -17% and TDP1 cell noCPT -27%.
Cc1ccc(OCc2cc(=O)n3c4c(sc3n2)CCCC4)cc1C was read as TDP1 block -1%, ClpP mod -16%, DT40 TDP1 CPT 3% and TDP1 cell noCPT -4%.
`OCc1cnc(SCc2ccccc2)n1Cc1ccccc1` gave TDP1 block -4%, DT40 TDP1 CPT inconclusive and TDP1 cell noCPT 16µM*.
COc1cccc(C(=O)Nc2ccc(Cl)c(C(F)(F)F)c2)c1 was read as TDP1 block -1%, ClpP mod -1%, DT40 TDP1 CPT inconclusive and TDP1 cell noCPT inconclusive.
`COc1cc(CNc2nc3ccccc3s2)cc(OC)c1OC` gave DT40 TDP1 CPT 0% and TDP1 cell noCPT 23µM*.
Screening CCOC(=O)c1sc(=S)n(-c2ccccc2OC)c1N returned TDP1 block 6%, ClpP mod -2%, DT40 TDP1 CPT inconclusive and TDP1 cell noCPT 23µM*.
`COc1ccc(C)cc1NC(=O)Cn1c(=O)oc2cc(S(=O)(=O)NCc3ccccc3)ccc21` gave TDP1 block 4%, ClpP mod -1%, DT40 TDP1 CPT 16µM* and TDP1 cell noCPT 15µM*.
`O=C(COC(=O)C1COc2ccccc2O1)Nc1cccc(F)c1` (centres undefined) gave TDP1 block -4%, ClpP mod 1%, DT40 TDP1 CPT -23% and TDP1 cell noCPT 14%.
`CCc1ccc(-n2c(SCc3ccccc3C)nc3[nH]ncc3c2=O)cc1` gave TDP1 block 8%, ClpP mod -7%, DT40 TDP1 CPT inconclusive and TDP1 cell noCPT 21µM*.
`O=C(O)c1ccc(COc2ccc([N+](=O)[O-])cc2)o1` gave DT40 TDP1 CPT 15% and TDP1 cell noCPT -1%.
`CCc1cccc(OCC2Cn3c(nc4c3c(=O)[nH]c(=O)n4C)O2)c1` (centres undefined) gave TDP1 block 0%, ClpP mod -1%, DT40 TDP1 CPT 8.2µM* and TDP1 cell noCPT inconclusive.
`CSc1nn2c(C(F)(F)F)cc(C(F)(F)F)nc2c1C(N)=O` gave TDP1 block 0%, ClpP mod 1%, DT40 TDP1 CPT -3% and TDP1 cell noCPT -12%.
For Cc1csc(NC(=O)c2cccc(S(=O)(=O)N3CCCCC3)c2)n1 the results were TDP1 block 4%, ClpP mod 0%, DT40 TDP1 CPT -26% and TDP1 cell noCPT inconclusive.
For COC(=O)C1=C(C(=O)OC)[C@@H]2N(C)c3ccc(OC)cc3[C@@]23C[C@@H](C(=O)OC)N(S(=O)(=O)c2ccc(OC)cc2)C3=N1 the results were TDP1 block 19%[12.3 µM], ClpP mod 1%, DT40 TDP1 CPT -13% and TDP1 cell noCPT -17%.
`COc1ccc(-c2nc3sc(CCNS(=O)(=O)c4c(C)cc(C)cc4C)c(C)n3n2)cc1` gave TDP1 block 0%, ClpP mod 0%, DT40 TDP1 CPT inconclusive and TDP1 cell noCPT inconclusive.
Screening O=[N+]([O-])c1ccc(-c2c[nH]c(=S)[nH]2)cc1 returned TDP1 block 0%, ClpP mod 1%, DT40 TDP1 CPT 16µM* and TDP1 cell noCPT inconclusive.
Cc1ccc(NC(=S)/C(C#N)=C2/Nc3ccccc3S2)cc1 was read as ClpP mod -2%, DT40 TDP1 CPT 29µM* and TDP1 cell noCPT 23µM*.
For C=CCNC(=S)NNC(=O)COc1ccc2cc(Br)ccc2c1 the results were TDP1 block 5%, ClpP mod -3%, DT40 TDP1 CPT inconclusive and TDP1 cell noCPT 8.2µM*.

From PubChem BioAssay
